Data on 61 sequences can be found in the supplement of paper PMC3334620.

Over roughly 33,000 sequences, “E-score (-0.5 to 0.5)” has its median near -0.016; the highest 2% begin near 0.3. The sample as a whole holds a higher share of the highest values than the screen did.

The target of this test is T1, Yer184c (UniProt P39961).
T1 sequence: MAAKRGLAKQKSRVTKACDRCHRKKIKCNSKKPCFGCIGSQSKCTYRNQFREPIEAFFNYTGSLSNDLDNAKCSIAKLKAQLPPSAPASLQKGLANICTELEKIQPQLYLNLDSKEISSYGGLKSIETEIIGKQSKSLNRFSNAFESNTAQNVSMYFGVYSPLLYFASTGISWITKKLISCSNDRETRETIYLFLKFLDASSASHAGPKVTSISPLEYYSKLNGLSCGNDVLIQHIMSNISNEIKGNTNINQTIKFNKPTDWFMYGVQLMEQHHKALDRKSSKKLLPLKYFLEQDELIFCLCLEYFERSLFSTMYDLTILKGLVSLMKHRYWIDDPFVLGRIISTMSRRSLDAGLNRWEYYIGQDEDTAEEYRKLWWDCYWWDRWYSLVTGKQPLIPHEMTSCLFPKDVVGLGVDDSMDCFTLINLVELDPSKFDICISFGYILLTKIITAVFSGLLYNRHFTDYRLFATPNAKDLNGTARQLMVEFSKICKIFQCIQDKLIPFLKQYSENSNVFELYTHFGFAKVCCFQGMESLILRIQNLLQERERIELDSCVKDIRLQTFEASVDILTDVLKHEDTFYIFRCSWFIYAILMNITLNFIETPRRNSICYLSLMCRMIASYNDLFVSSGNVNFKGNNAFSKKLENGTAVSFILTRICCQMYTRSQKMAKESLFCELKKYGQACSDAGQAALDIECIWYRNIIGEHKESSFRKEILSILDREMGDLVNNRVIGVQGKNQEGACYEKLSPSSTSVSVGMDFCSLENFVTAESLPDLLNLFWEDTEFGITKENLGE
Nature of the test: PBM E-score (8-mer binding enrichment) (E-score (-0.5 to 0.5)); higher = stronger / more preferred TF binding. Particulars: protein concentration: 100 nM; construct: GST-full length. The gist of the method: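 Masliner-normalised scans of fluorescent anti-GST signal were the basis for scoring. That signal came from GST-tagged yeast transcription factors applied at about 100-200 nM to double-stranded universal all-10-mer Agilent arrays on fresh or once-stripped slides. Each ungapped eight-base word, pooled with its reverse complement, received an E-score from the Universal PBM Analysis Suite.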
As for ACTATATA, the “PBM E-score” value was 0.19.

In the case of TTAATTAA, the “PBM E-score” value was -0.041.

Turning to TCGCTCAA, the “PBM E-score” value was 0.047.

On to CGATGCGA, for which the “PBM E-score” value is -0.0338.

Consider AATATATT, for which the “PBM E-score” value was found to be 0.38.

With ACACTAGC, the “PBM E-score” value is -0.101.

For ATTTCCCG, the “PBM E-score” value is 0.328.

For CATCTGCA, the “PBM E-score” value is -0.0527.

CAGGTATA: the “PBM E-score” value worked out at -0.163.

Turning to ATTTCCGG, the “PBM E-score” value came to 0.445.

With GAGTCAGC, the “PBM E-score” value came out at -0.101.

With GGGATAAC, the “PBM E-score” value turned out to be -0.0432.

Consider TGGCTTAA, for which the “PBM E-score” value worked out at 0.175.

On to AGTTGTAG, for which the “PBM E-score” value stood at 0.0893.

On to GATCGGAA, for which the “PBM E-score” value is 0.279.

In the case of CAGCCTGA, the “PBM E-score” value is -0.0443.

On to AAATGAGC, for which the “PBM E-score” value was 0.038.

Take CGTTTCAC: the “PBM E-score” value was 0.135.

For the sequence GGGAAATA, the “PBM E-score” value was found to be 0.0562.

In the case of ACATCCGA, the “PBM E-score” value amounted to 0.346.

As to GTATGATA, the “PBM E-score” value amounted to 0.226.

As to AACAAGAC, the “PBM E-score” value was 0.105.

For the sequence ACCCGAGC, the “PBM E-score” value is 0.229.

CACGCCGA: the “PBM E-score” value is 0.153.

For CGCCGAAG, the “PBM E-score” value turned out to be 0.328.

AATAAATA: the “PBM E-score” value stood at 0.414.

In the case of GCTTCGGA, the “PBM E-score” value worked out at 0.304.

AAGATTAT: the “PBM E-score” value is 0.106.

On to AAATTGCC, for which the “PBM E-score” value is 0.168.

Turning to CTCCAAGC, the “PBM E-score” value was -0.181.

As for ACGCGGAG, the “PBM E-score” value came out at 0.143.

With ACAACGGT, the “PBM E-score” value came to -0.0406.

As to CCGAATAC, the “PBM E-score” value is 0.293.

CAGAGGGG: the “PBM E-score” value was -0.286.

Regarding ACGGCAGC, the “PBM E-score” value was 0.161.

For ATTCGGTA, the “PBM E-score” value is 0.329.

As for CAGTGTGA, the “PBM E-score” value is 0.0148.

CAGTTCCG: the “PBM E-score” value is 0.199.

Consider TTACGCAA, for which the “PBM E-score” value was found to be 0.0884.

In the case of CCTTCGCA, the “PBM E-score” value stood at -0.0813.

CGCGGATC: the “PBM E-score” value was 0.13.

Consider TATATTAA, for which the “PBM E-score” value was 0.274.

With ACAAGCTG, the “PBM E-score” value stood at 0.0583.

Consider TAAATTTA, for which the “PBM E-score” value was 0.311.

On to GCAAGGGC, for which the “PBM E-score” value is -0.274.

With GGGAACAA, the “PBM E-score” value was 0.158.

In the case of AAAACTTA, the “PBM E-score” value is 0.245.

On to ATATAAAT, for which the “PBM E-score” value came out at 0.305.

In the case of AGTCGTGG, the “PBM E-score” value was -0.191.

Take GCCGAATA: the “PBM E-score” value amounted to 0.361.

Regarding CCGGCACC, the “PBM E-score” value amounted to 0.352.

Consider GGTTACAA, for which the “PBM E-score” value came out at 0.23.

As to ACGGCTGC, the “PBM E-score” value was 0.0869.

Take ATATCTTG: the “PBM E-score” value amounted to 0.0464.

Regarding GGGAACAC, the “PBM E-score” value is 0.221.

Turning to TATCTAAA, the “PBM E-score” value is 0.0877.

For the sequence ATGCCGAC, the “PBM E-score” value is 0.243.

As for CGTATAAA, the “PBM E-score” value was found to be 0.311.

Regarding AATCCTGA, the “PBM E-score” value is 0.0482.

Consider ACCCAAGG, for which the “PBM E-score” value is -0.162.

Turning to AAACTGTC, the “PBM E-score” value was -0.133.
